Reference: PubChem BioAssay (Tox21)
Inconclusive results are not listed. Values without a mark were called inactive. Active and inactive are the calls of the source. Calls come from the whole dose curve; as a rule, active = well fitted activation curve with a large enough effect; inconclusive = small, poorly fitted or top-dose-only effect; inactive = flat fitted curve, though single readings scatter.

assay: qHTS assay to identify small molecule phospholipidosis (PLD) inducers (AID 1259344); details: HepG2 phospholipidosis, LipidTOX Red imaging, 24 h; series mostly up to 38.3 µM; PLD induction: at the top concentration
From the text: National Center for Advancing Translational Sciences [NCATS]
Drug-induced Phospholipidosis (PLD) caused by cationic amphiphilic drugs is characterized by the appearance of unicentric or multicentric-lamellar bodies when viewed under electron microscope. Electron microscopy is the gold standard method for PLD detection, however, this method is time-consuming and labor intensive, making it unsuitable for evaluating a large set of compounds. A cell-based phospholipidosis assay has been developed using the LipidTox reagent in HepG2 cells and miniaturized into a 1536-well plate format. Drug induced phospholipid accumulation is stained with the LipidTox dyes in red color which then is determined using an automated high content screening system.
HepG2 cells are dispensed at 900 cells/3 uL/well into Collagen I-coated 1536-well black-wall/clear-bottom assay plates (Greiner Bio-One, Monroe, NC) using the Multidrop Combi 8 channel dispenser (Thermo Fisher, Waltham, MA, USA). The assay plates are incubated at 37 C for 4 hours to allow the cell attachment. 3 uL of 1:500 LipidTOX Red dye is added using the dispenser, and then 23 nL compounds are added via a Wako Pintool station (Wako Automation, San Diego, CA). Amiodarone, a known PLD inducer, was used as a positive control and DMSO was used as a negative control. The assay plates were then incubated at 37 C for 24 hours.
For fixations, 4 uL of 8% paraformaldehyde fixative solution containing 10 ug/mL Hoechst 33342 in Dulbecco's phosphate-buffered saline (DPBS) is added using a Kalypsys washer/dispenser (Kalypsys, San Diego, CA, USA). After incubation at room temperature for 30 min, the assay plates are washed once with DPBS using a Kalypsys washer/dispenser. The assay plates are then sealed and stored at 4 C before imaging. The fluorescence intensities (595 nm excitation, 615 nm emission for LipidTOX; 352 nm excitation, 461 nm emission for Hoechst 33342) are measured using an ImageXpress Micro Widefield High Content Screening System (Molecular Devices, Sunnyvale, CA, USA) with a 20x Plan Fluor objective. Images are acquired for one site in each well and analyzed with the MetaXpress software (Molecular Devices) using the Transfluor module. Several algorithmic outputs, such as pit count per well, pit count per cell, pit integrated intensity per well, and pit integrated intensity per cell, are used for quantitative image analysis for PLD.
% is set by controls: 0 for no effect and ±100 for the full control effect.

| Structure (SMILES) | PLD induction | Potency |
| --- | --- | --- |
| CNC(C)Cc1ccccc1 (stereo not given) | -1.13% [at 78.4 µM] |  |
| N#CC1(N2CCCCC2)CCCCC1 | 0.451% |  |
| CN1CC[C@@]23CCCC[C@@H]2[C@@H]1Cc1ccc(O)cc13 | 1.2% |  |
| O.O.O.O=C([O-])C(O)C(O)C(=O)[O-].O=C([O-])C(O)C(O)C(=O)[O-].[K+].[K+].[Sb].[Sb] (stereo not given) | -3.46% |  |
| C=CC[C@]1(O)CC[C@H]2[C@@H]3CCC4=CCCC[C@@H]4[C@H]3CC[C@@]21C | 0.243% |  |
| C[C@]12CC[C@H](O)C[C@H]1CC[C@@H]1[C@@H]2CC[C@]2(C)[C@@H](c3ccc(=O)oc3)C[C@H]3O[C@]132 | 11.2% |  |
| CCCC(C)C1(CC)C(=O)NC(=O)NC1=O (stereo not given) | -0.423% |  |
| COC(COC(N)=O)C1=C(N2CC2)C(=O)C(C)=C(N2CC2)C1=O (stereo not given) | -1.75% |  |
| O=C1CCO1 | -1.06% |  |
| Cc1nnc2n1-c1ccc(Cl)cc1C(c1ccccc1Cl)=NC2 | 0.739% |  |
| C[C@@H]([C@H](O)c1ccccc1)N(C)C | 0.865% |  |
| CN[C@@]1(c2ccccc2Cl)CCCCC1=O | -4.46% [at 7.66 µM] |  |
| CC(Cc1ccccc1)NC=O (stereo not given) | -0.32% |  |
| COC(=O)[C@@H]1[C@H]2CC[C@@H](C[C@H]1OC(=O)c1ccccc1)N2C | -0.307% |  |
| COc1ccc2c(c1)C13CCCC[C@@H]1C(C2)N(C)CC3 (stereo not given in full) | 1.98% |  |
| CNc1ccc(C(=O)CC(O)CCC(C)C2OC(=O)CC(O)CC(=O)CC(O)CC(O)CC(O)CC(O)CC3(O)CC(O)C(C(=O)OC)C(CC(O[C@@H]4O[C@H](C)[C@@H](O)[C@H](N)[C@@H]4O)/C=C/C=C/C=C/C=C/C=C/C=C/C=C/C2C)O3)cc1 (stereo not given in full) | 5.09% |  |
| OC[C@@H](O)[C@H]1O[C@@H]2O[C@@H](C(Cl)(Cl)Cl)O[C@@H]2[C@H]1O | 0.0159% |  |
| C[C@H]1[C@H]2Cc3ccc(O)cc3[C@]1(C)CCN2CCc1ccccc1 | 15% [at 78.4 µM] |  |
| Cc1cccc(C(C)c2cnc[nH]2)c1C (stereo not given) | 0.182% |  |
| O=C(CS(=O)C(c1ccccc1)c1ccccc1)NO (stereo not given) | 0.0642% |  |

| Structure (SMILES) | PLD induction | Potency |
| --- | --- | --- |
| O=C1Nc2ccc(Cl)cc2C(c2ccccc2Cl)=NC1O (stereo not given) | 3.37% |  |
| C[N+]1(C)[C@@H]2CC[C@H]1CC(OC(=O)c1c[nH]c3ccccc13)C2 (stereo not given in full) | -0.128% |  |
| C=CCN1CC[C@]23c4c5ccc(O)c4O[C@H]2[C@@H](O)C=C[C@H]3[C@H]1C5 | -0.706% |  |
| Cc1nnc2n1-c1sc(Br)cc1C(c1ccccc1Cl)=NC2 | -3.53% |  |
| CN=C1CN(O)C(c2ccccc2)=c2cc(Cl)ccc2=N1 |  | inactive |
| C[C@@H](Cc1ccccc1)NCCC(c1ccccc1)c1ccccc1 | 5% [at 15.5 µM] |  |
| Oc1ccc2c3c1O[C@H]1[C@@H](O)C=C[C@H]4[C@H](C2)NCC[C@@]341 | -1.54% |  |
| O=C1C[C@@H]2OCC=C3CN4CC[C@]56c7ccccc7N1[C@H]5[C@H]2[C@H]3C[C@H]46 (tested in a mixture with another compound) |  | inactive |
| CC(C)[C@H]1C(=O)N2CCC[C@H]2[C@]2(O)O[C@](NC(=O)[C@@H]3C[C@@H]4c5cccc6[nH]cc(c56)C[C@H]4N(C)C3)(C(C)C)C(=O)N12 | -2.97% |  |
| C/C(=C\c1csc(C)n1)[C@@H]1C[C@@H]2O[C@]2(C)CCC[C@H](C)[C@H](O)[C@@H](C)C(=O)C(C)(C)[C@@H](O)CC(=O)O1 | 2.29% |  |
| O=C(C[C@@H]1NCCC[C@H]1O)Cn1cnc2cc(Br)c(Cl)cc2c1=O | -0.908% |  |
| CC(C)=CCN1CC[C@]2(C)c3cc(O)ccc3C[C@H]1[C@H]2C | -0.374% [at 3.15 µM] |  |
| OC(c1ccccc1)(c1ccccc1)C1CN2CCC1CC2 (stereo not given) | 7.66% |  |
| O=[N+]([O-])c1cc(I)c(O)c(I)c1 | 0.723% |  |
| C#CCN1CC(=O)N(COC(=O)C2C(C=C(C)C)C2(C)C)C1=O (stereo not given) | -0.449% |  |
| O=P1(N(CCCl)CCCl)NC(OO)CCO1 (stereo not given) | -0.967% |  |
| NCC(O)c1cccc(O)c1 (stereo not given) | -0.383% |  |
| COc1cc(C[C@H](C)N)c(OC)cc1C | 13.6% [at 78.4 µM] |  |
| CCC/C=C/C=C/C(=O)O[C@H]1/C(=C/C(=O)OC)C[C@H]2C[C@H]([C@@H](C)O)OC(=O)C[C@H](O)C[C@@H]3C[C@H](OC(C)=O)C(C)(C)[C@](O)(C[C@@H]4C/C(=C/C(=O)OC)C[C@H](/C=C/C(C)(C)[C@]1(O)O2)O4)O3 | -0.23% |  |
| CC(=O)OCC(=O)[C@H]1CC[C@H]2[C@@H]3CC[C@H]4C[C@H](O)CC[C@]4(C)[C@H]3C(=O)C[C@]12C | 4.93% [at 15.5 µM] |  |
